“And” between values parts separate entries of the source, which are not always exact repeats. Identical values can stand only once. A number with no mark means an inactive call. Records with an inconclusive call do not appear. The source made the active and inactive calls. Unless noted, calls come from the whole dose curve; as a rule, active = well fitted curve in the direction sought with a large enough effect in the repeat runs; inconclusive = weak or mixed curves; inactive = no such curve, though single readings can be large; an effect the other way counts as inactive or inconclusive.

Assay [1] in a line: qHTS assay to identify small molecule phospholipidosis (PLD) inducers (AID 1259344; active = well fitted curve in the direction sought with a large enough effect; an effect the other way counts as inactive or inconclusive; note: potency is the fitted concentration of half-maximal effect; for PLD induction: % is set by controls: 0 for no effect and ±100 for the full control effect). Summed up:
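Read-out is LipidTOX Red fluorescence (ex 595/em 615) imaged in HepG2 cells after 24 h compound exposure at 37 C, with Hoechst nuclear counterstain (ex 352/em 461) allowing per-cell normalisation.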
Background: In qHTS, concentration-response curves come from the screen itself.

A short description of assay [2]: qHTS assay to identify small molecule HDAC inhibitors (AID 1259364).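 Note: wild-type HCT-116 cells with endogenous class I/II HDAC activity; top concentration of the series differs between compounds; % is set by controls: 0 for no effect and ±100 for the full control effect; nearly all actives have a fitted effect of over 45% in size.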 Put shortly: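 Cells (HCT-116, wild type) are seeded at 1,500 per well, incubated overnight, treated with compound in DMSO for 2 hr, then developed with HDAC-Glo I/II reagent for 30 min at room temperature.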
Assay [3] in a line: qHTS assay to identify small molecule HDAC inhibitors - cell viability counter screen (AID 1259365). Note: series mostly up to about 92 µM; % is set by controls: 0 for no effect and ±100 for the full control effect; nearly all actives have a fitted effect of over 50% in size. Put shortly:
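After overnight seeding at 1,500 cells per well, wild-type HCT-116 cultures took up compounds in DMSO for 2hr at 37 C. Viable cell content came from luminescence with CellTiter-Glo.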

Assay [4] is described as follows: qHTS assay to identify small molecule agonists of the sonic hedgehog signaling (Shh) pathway - cell viability counter screen (AID 1259366). Note: nearly all actives have a fitted effect of over 50% in size. Note: potency is the fitted concentration of half-maximal effect. Put shortly: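 Same-well cytotoxicity read. Gli1-Luc reporter 3T3 cells; compounds 24hr, 37C/5% CO2; CellTiter-Fluor fluorescence.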
Assay [5] in a line: qHTS assay to identify small molecule agonists of the sonic hedgehog signaling (Shh) pathway (AID 1259368; calls by dose curve;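 note: NIH/3T3-derived 3T3Gli1-Luc cells carrying a stable Gli1-driven firefly luciferase reporter; series mostly up to about 92 µM; % is set by controls: 0 for no effect and ±100 for the full control effect; nearly all actives have a fitted effect of over 15% in size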). Summed up: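 Cells of a mouse NIH/3T3 clone stably expressing luciferase under the Gli1 transcriptional response element are exposed to test chemicals for 24 hr at 37 C. Pathway activation is detected as a rise in luminescence.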
Assay [6] is described as follows: qHTS assay to identify small molecule antagonists of the sonic hedgehog signaling (Shh) pathway (AID 1259369; calls by dose curve; note: nearly all actives have a fitted effect of over 45% in size; note: potency is the fitted concentration of half-maximal effect; for activity change, negative = inhibition: % is set by controls: 0 for no effect and ±100 for the full control effect). Summed up:
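Cells are plated and held 4hr at 37 C, compounds (DMSO) are pinned in, conditioned medium is added to stimulate the pathway, and after 24hr luciferase reagent is added for 30min before luminescence is read.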

Assay [7] addresses Estrogen receptor beta (Homo sapiens) (UniProt Q92731). The experiment in a line: qHTS assay to identify small molecule agonists of the estrogen receptor beta (ER-beta) signaling pathway (AID 1259377; active = well fitted activation curve with a large enough effect in the signal ratio in the repeat runs, not every such curve was filed as active; the % refers to the signal ratio; note: % is set by controls: 0 for no effect and ±100 for the full control effect). Put shortly:
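Read-out: beta-lactamase FRET fluorescence. Cell line: ER-beta-UAS-bla HEK293T in 2% charcoal-stripped FBS. Exposure: 16 hr at 37C. Substrate step: 2 h at room temperature.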

Assay [8] has the same target. The experiment in a line: qHTS assay to identify small molecule antagonists of the estrogen receptor beta (ER-beta) signaling pathway (AID 1259378; active = well fitted inhibition curve with a large enough effect in the signal ratio in the repeat runs, not every such curve was filed as active; the % refers to the signal ratio; note: potency is the fitted concentration of half-maximal effect). Summed up: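 ER-beta-UAS-bla HEK293T cells in 2% charcoal-stripped FBS medium treated with compound plus 1nM final 17-beta-estradiol for 16 hr at 37C. Beta-lactamase reporter read by FRET substrate fluorescence after 2 hours at room temperature.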

Assay [9] can be described thus: qHTS assay to identify small molecule agonists of the estrogen receptor beta (ER-beta) signaling pathway - cell viability counter screen (AID 1259380). Note: nearly all actives have a fitted effect of over 30% in size. Note: potency is the fitted concentration of half-maximal effect. Summed up:
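Cytotoxicity is measured in parallel with the reporter screen: after 16 hr compound exposure at 37C and a 2 hr LiveBLAzer step, CellTiter-Glo is added to the same ER-beta-UAS-bla HEK293T wells and luminescence read after 30 min.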

The nature of assay [10]: qHTS assay to identify small molecule antagonists of the estrogen receptor beta (ER-beta) signaling pathway - cell viability counter screen (AID 1259382). Note: nearly all actives have a fitted effect of over 55% in size. Note: potency is the fitted concentration of half-maximal effect. Put shortly: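 Cytotoxicity counter screen multiplexed with the beta-lactamase antagonist assay: GripTite HEK293T ER-beta-bla cells were treated 16 hr with test chemicals in the presence of 1nM 17-beta-estradiol, and viability was measured by CellTiter-Glo.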

Assay [11] addresses Estrogen receptor (Homo sapiens) (UniProt P03372). The experiment in a line: qHTS assay to identify small molecule agonists of the estrogen receptor alpha (ER-alpha) signaling pathway in the presence of an antagonist (AID 1259383; calls by dose curve; note: top concentration of the series differs between compounds; % is set by controls: 0 for no effect and ±100 for the full control effect; nearly all actives have a fitted effect of over 15% in size). Put shortly: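 Agonist-mode confirmation in the presence of the ER antagonist ICI-182,780 at 10.0nM final. Breast-derived VM7Luc4E2 reporter cells were exposed to compounds for 22hr, and ERE-driven luciferase was quantified by luminescence.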

The nature of assay [12]: qHTS assay to identify small molecule agonists or antagonists of the thyroid stimulating hormone receptor (TSHR) signaling pathway - wild type cell line counter screen (AID 1259384; calls by dose curve; note: % is set by controls: 0 for no effect and ±100 for the full control effect). Put shortly:
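Wild-type Hek293 cells, 800/well, 18 h at 37C, then compound with Ro20-1724 for 30 min RT. cAMP by HTRF (cAMP-d2/anti-cAMP cryptate), 1 h RT, fluorescence read. 15 concentrations, triplicates.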

Assay [13] concerns the target Thyrotropin receptor (Homo sapiens) (UniProt P16473). As to the kind of experiment: qHTS assay to identify small molecule antagonists of the thyroid stimulating hormone receptor (TSHR) signaling pathway (AID 1259385; calls by dose curve; note: % is set by controls: 0 for no effect and ±100 for the full control effect; nearly all actives have a fitted effect of over 20% in size). Summed up:
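TSHR-HEK293 cells (800/well) plated 18 h, then compounds with Ro20-1724 and TSH at 1.5 ng/mL final, 30 min at room temperature. cAMP quantified by HTRF (cAMP-d2/anti-cAMP-cryptate, 1 h); 15 concentrations in triplicate.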

Assay [14] in a line: qHTS assay to identify small molecule agonists of the estrogen receptor alpha (ER-alpha) signaling pathway in the presence of an antagonist - cell viability counter screen (AID 1259386).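 Note: cells exposed to compounds for 22 h at 37 °C before the viability read; nearly all actives have a fitted effect of over 30% in size.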 Note: potency is the fitted concentration of half-maximal effect. Put shortly: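 Cytotoxicity was measured in parallel with the ERE-luciferase agonist screen, in the same wells. The cells were VM7Luc4E2, which endogenously express ER-alpha, and treatment was with compounds plus 10.0nM ICI-182,780 for 22hr.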

In assay [15] the target is Estrogen receptor (Homo sapiens) (UniProt P03372). As to the kind of experiment: qHTS assay to identify small molecule antagonists of the estrogen receptor alpha (ER-alpha) signaling pathway using the BG1 cell line in the presence of 0.1 nM 17-beta-estradiol (AID 1259244). Note: % is set by controls: 0 for no effect and ±100 for the full control effect; nearly all actives have a fitted effect of over 50% in size. Summed up:
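Antagonist mode: compounds in DMSO are pinned onto VM7Luc4E2 reporter cells, 0.1 nM final 17beta-estradiol is added, and after 22 h at 37C luciferase luminescence is measured with ONE-Glo.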

For assay [16], the target named is Progesterone receptor (Homo sapiens) (UniProt P06401). The experiment in a line: qHTS assay to identify small molecule agonists of the progesterone receptor (PR) signaling pathway (AID 1346784; calls by dose curve; note: % is set by controls: 0 for no effect and ±100 for the full control effect; nearly all actives have a fitted effect of over 30% in size). Summed up:
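Compounds were tested for PR agonism in HEK 293T cells bearing a beta-lactamase gene under UAS control. Treatment lasted 16 hr at 37C; signal came from fluorescence of a FRET substrate.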

A short description of assay [17]: qHTS assay to identify small molecule antagonists of the sonic hedgehog signaling (Shh) pathway - cell viability counter screen (AID 1259367). Note: potency is the fitted concentration of half-maximal effect; nearly all actives have a fitted effect of over 55% in size. Summed up: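 Fluorescence read-out (CellTiter-Fluor, 1 hr at 37C) taken after 23 hr compound treatment of 3T3 Gli1-Luc cells stimulated with conditioned medium. Cells were seeded at 2,000 per well and pre-incubated 4 hr.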

Assay [18] in a line: qHTS assay to identify small molecule agonists of the androgen receptor (AR) signaling pathway in the presence of an antagonist - cell viability counter screen (AID 1259379). Note: nearly all actives have a fitted effect of over 25% in size. Note: potency is the fitted concentration of half-maximal effect. Put shortly:
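Cytotoxicity is assessed by CellTiter-Fluor in MDA-kb2 cells carrying an MMTV-driven luciferase reporter. Cells receive 3.0uM nilutamide plus compounds at 15 concentrations and incubate 16 hr at 37C without CO2 before fluorescence reading.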

Assay [19] deals with Androgen receptor (Homo sapiens) (UniProt P10275). As to the kind of experiment: qHTS assay to identify small molecule agonists of the androgen receptor (AR) signaling pathway in the presence of an antagonist (AID 1259381; calls by dose curve; note: % is set by controls: 0 for no effect and ±100 for the full control effect; nearly all actives have a fitted effect of over 15% in size). Summed up: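 Agonist-mode confirmation screen: human MDA-kb2 cells stably expressing luciferase under an MMTV promoter bearing AR and GR response elements, co-treated with 3.0uM nilutamide (final). Luminescence measured after 16hr compound incubation.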
Sequence of Androgen receptor (Homo sapiens) (P10275 whole entry, looked up): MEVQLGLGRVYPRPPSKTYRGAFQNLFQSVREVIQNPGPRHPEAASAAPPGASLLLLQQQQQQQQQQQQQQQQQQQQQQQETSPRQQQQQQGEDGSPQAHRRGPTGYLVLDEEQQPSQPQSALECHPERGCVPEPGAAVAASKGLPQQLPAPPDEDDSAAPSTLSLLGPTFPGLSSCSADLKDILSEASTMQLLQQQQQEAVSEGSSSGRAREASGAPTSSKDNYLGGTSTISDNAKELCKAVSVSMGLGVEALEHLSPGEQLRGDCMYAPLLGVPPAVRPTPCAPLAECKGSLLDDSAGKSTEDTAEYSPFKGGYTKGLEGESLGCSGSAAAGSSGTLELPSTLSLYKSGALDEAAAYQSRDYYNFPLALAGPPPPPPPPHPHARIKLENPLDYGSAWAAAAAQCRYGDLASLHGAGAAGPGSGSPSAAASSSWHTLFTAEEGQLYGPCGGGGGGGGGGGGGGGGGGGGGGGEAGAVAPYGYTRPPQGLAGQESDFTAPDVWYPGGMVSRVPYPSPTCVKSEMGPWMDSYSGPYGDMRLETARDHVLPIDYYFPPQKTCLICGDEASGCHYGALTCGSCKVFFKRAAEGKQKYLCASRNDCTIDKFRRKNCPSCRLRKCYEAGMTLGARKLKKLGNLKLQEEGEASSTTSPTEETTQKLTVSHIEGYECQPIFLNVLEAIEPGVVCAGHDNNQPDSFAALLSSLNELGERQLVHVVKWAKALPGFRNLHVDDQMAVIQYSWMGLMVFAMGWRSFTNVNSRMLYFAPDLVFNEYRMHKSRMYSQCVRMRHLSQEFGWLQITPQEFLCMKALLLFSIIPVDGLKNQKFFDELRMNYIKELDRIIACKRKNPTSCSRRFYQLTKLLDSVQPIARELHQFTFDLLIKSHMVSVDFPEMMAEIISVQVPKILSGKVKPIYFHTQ

Sequence of Thyrotropin receptor (Homo sapiens) (P16473 whole entry, looked up): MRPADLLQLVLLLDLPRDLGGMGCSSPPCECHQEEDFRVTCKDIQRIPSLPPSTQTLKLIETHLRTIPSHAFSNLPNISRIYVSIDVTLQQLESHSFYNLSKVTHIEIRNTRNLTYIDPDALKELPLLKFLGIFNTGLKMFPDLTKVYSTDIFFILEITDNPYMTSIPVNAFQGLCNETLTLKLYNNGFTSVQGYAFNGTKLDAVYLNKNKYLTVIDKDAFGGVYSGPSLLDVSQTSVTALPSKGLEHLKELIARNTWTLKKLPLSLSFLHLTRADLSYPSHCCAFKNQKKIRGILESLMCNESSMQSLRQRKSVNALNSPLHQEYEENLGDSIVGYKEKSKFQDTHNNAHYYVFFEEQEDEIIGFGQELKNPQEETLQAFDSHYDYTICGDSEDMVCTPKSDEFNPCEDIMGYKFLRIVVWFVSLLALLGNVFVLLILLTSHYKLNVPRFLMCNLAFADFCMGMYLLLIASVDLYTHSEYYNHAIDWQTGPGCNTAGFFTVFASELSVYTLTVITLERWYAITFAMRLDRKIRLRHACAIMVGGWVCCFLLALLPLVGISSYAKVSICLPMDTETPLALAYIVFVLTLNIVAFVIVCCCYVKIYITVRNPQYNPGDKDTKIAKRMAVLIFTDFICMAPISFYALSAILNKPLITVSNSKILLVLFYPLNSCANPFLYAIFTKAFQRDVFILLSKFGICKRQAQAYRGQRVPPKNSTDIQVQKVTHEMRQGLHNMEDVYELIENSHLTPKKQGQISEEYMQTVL
Sequence of Progesterone receptor (Homo sapiens) (P06401 whole entry, looked up): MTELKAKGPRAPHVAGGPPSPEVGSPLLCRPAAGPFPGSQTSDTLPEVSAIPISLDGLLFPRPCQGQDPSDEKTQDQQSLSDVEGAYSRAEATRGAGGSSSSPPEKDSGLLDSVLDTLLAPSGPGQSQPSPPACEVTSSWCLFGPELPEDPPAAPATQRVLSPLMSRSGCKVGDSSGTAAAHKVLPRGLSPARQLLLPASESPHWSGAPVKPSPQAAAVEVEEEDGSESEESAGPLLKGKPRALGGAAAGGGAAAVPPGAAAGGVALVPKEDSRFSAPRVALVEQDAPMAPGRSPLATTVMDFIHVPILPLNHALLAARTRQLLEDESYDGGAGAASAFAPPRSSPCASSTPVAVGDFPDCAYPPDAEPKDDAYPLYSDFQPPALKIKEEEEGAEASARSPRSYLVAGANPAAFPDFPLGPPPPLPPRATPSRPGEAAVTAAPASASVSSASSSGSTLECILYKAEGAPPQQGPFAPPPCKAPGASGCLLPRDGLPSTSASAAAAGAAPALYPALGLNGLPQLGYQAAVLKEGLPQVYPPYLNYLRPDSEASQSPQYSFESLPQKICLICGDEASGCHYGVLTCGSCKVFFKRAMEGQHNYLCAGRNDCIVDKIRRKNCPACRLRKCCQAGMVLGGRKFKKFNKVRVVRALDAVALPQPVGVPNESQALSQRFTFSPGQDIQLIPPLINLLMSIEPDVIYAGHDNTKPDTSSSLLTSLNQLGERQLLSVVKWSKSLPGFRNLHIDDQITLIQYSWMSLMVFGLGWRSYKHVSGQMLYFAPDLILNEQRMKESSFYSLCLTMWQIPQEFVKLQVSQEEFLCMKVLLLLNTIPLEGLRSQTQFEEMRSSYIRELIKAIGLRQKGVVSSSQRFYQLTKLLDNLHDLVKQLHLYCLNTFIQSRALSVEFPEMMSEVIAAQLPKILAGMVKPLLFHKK
Sequence of Estrogen receptor (Homo sapiens) (P03372 whole entry, looked up): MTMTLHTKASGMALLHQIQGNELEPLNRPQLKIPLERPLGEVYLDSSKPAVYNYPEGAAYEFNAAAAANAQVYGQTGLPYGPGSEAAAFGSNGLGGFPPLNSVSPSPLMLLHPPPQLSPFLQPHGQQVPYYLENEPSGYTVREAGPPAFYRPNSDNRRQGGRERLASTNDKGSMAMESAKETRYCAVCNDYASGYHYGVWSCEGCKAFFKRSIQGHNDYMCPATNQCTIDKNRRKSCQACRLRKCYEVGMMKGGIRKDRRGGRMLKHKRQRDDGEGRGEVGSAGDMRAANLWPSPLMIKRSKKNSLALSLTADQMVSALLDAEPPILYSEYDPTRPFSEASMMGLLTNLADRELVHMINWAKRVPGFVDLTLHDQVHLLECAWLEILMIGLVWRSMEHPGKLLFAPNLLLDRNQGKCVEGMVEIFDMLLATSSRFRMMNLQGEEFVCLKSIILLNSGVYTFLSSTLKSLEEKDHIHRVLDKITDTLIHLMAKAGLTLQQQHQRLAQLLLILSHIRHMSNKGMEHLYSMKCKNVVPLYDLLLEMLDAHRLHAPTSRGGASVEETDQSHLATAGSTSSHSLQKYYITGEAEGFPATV
Sequence of Estrogen receptor beta (Homo sapiens) (Q92731 whole entry, looked up): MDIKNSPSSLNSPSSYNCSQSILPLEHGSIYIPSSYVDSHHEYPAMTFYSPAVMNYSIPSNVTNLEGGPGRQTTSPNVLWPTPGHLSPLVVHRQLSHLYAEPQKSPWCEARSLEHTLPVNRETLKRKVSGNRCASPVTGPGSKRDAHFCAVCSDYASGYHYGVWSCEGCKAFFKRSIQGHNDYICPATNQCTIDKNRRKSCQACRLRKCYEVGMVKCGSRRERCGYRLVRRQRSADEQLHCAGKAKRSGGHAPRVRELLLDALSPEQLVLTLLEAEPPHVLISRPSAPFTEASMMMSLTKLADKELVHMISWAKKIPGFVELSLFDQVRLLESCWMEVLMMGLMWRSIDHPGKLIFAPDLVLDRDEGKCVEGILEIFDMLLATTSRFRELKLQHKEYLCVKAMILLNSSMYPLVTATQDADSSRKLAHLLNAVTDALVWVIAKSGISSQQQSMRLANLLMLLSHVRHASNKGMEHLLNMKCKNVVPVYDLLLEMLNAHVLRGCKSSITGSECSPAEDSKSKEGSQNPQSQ

As to `CC(C)(C)CC(C)(C)c1ccc(OCCOCC[N+](C)(C)Cc2ccccc2)cc1`, the Potency result in [1], in assay [2], in [3], in assay [5], in assay [7] and in assay [11] was “inactive” throughout. The Potency result in assay [13] was “inactive”. The Potency in assay [4] is 48.5 µM (active); in [6] it was 4.22 µM (active); in assay [8], 26.6 µM (active); in [9], 27.3 µM (active) and 16.8 µM (active); in [10], 27.3 µM (active) and 15 µM (active); in assay [14], 61.1 µM (active). The call in assay [12] was inactive.

For `NNc1nc(-c2ccccc2)cs1`, the Potency result in assay [15], in assay [3], in assay [4], in assay [5], in assay [6] and in [7] was “inactive” each time. The Potency entry in assay [11] and in assay [16] was “inactive” each time. Further, the Potency in assay [9] is 25 µM (active); in assay [14], 56 µM (active). Further, the compound was classed as inactive in assay [12].

For the compound `NNc1nc(-c2ccc(N)cc2)cs1`, the Potency result in [15], in assay [3], in [5], in assay [7], in [8] and in assay [16] was “inactive” each time. Further, the Potency in assay [9] was 15.4 µM (active); in [14] it was 30.6 µM (active). Also, the call in assay [12] was inactive.

Regarding `CC1=C(C(=O)OC(C)C)C(c2cccc([N+](=O)[O-])c2)C(C(=O)OC2CN(C(c3ccccc3)c3ccccc3)C2)=C(N)N1` (stereo unspecified), the Potency result in [1], in assay [3], in assay [5], in assay [11] and in [13] was “inactive” throughout. Further, the Potency in assay [4] is 23.7 µM (active); in [17], 26.6 µM (active); in assay [6] it was 29.8 µM (active); in [8], 16.8 µM (active); in [9], 29.8 µM (active). The compound was classed as inactive in assay [12].

As to `CC(=O)S[C@@H]1CC2=CC(=O)CC[C@]2(C)[C@H]2CC[C@@]3(C)[C@@H](CC[C@@]34CCC(=O)O4)[C@H]12`, in assay [1], the PLD induction was 5.04% [at 1.53 µM]. Also, the Potency result in assay [3], in assay [5], in assay [7], in assay [18], in assay [13] and in assay [14] was “inactive” in each case. Further, the Potency in assay [9] is 30.6 µM (active). The compound was classed as inactive in [12].

Consider `CNC(=O)c1ccccc1`, for which the Potency entry in assay [15], in [3], in [4], in [5], in [6] and in assay [7] was “inactive” each time. The Potency entry in [18], in assay [9], in assay [10], in assay [11], in assay [13] and in assay [14] was “inactive” in each case. Moreover, in assay [16], the Potency entry was “inactive”. In addition, in assay [12], the result was inactive.

Consider `CCN1/C(=C/C=C/c2sc3ccccc3[n+]2CC)Sc2ccccc21`, for which the Potency is 22.4 µM (active) in [1]; 5.17 µM (active) in assay [17]; 1.16 µM (active) in assay [18]; 11.6 µM (active) in assay [10]; 6.51 µM (active) in assay [14]. Besides, the activity change, negative = cytotoxicity in assay [3] was -13.9% [at 19 µM]. Further, the activity change, negative = inhibition in [6] was -19% [at 19 µM]. Moreover, the activation in assay [11] is -11.7% [at 19 µM]. Besides, the cAMP activity change in [12] is -0.304% [at 18.9 µM].

Regarding `Cc1cc(C2CCCCC2)n(O)c(=O)c1`, the Potency entry in assay [1], in assay [2], in assay [3], in [9], in [10] and in assay [13] was “inactive” each time. The values for the Potency in assay [17] and in assay [6] were 15 µM (active) and 1.19 µM (active), respectively. Further, the result in assay [12] was inactive.

For `CN1CCN(CCC(=O)N2c3ccccc3Sc3ccc(C(F)(F)F)cc32)CC1`, the Potency result in assay [15], in [3], in assay [19] and in [14] was “inactive” each time. In addition, the Potency in assay [6] was 3.35 µM (active); in assay [8], 21.1 µM (active); in assay [18] it was 29.8 µM (active); in assay [9], 13.3 µM (active); in assay [10], 16.8 µM (active). Moreover, in assay [12], the outcome was inactive.

For the origin of these results see PubChem BioAssay (Tox21).
